Hit rate of the full screen: of about 360,000 compounds, about 17,000 (4.7%) were called active. Not shown: some 5% with an inconclusive outcome. Cut-off read from the data, not from the text of the source: active = activity change below about -50%; inconclusive = mostly about -30% to -49%; inactive = weaker than that. What follows is part of a selection rich in actives, with near analogues and random picks from the rest.
assay: qHTS for Inhibitors of Inflammasome Signaling: IL-1-beta AlphaLISA Primary Screen; settings: THP-1 LPS/ATP IL-1B secretion, 16 h; at 57.5 µM, active compounds read low
How it was run: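 Secreted IL-1B measured by AlphaLISA bead assay after 16 h compound exposure of THP-1 cells; compounds (final up to 57.5 uM) added 1 h before LPS (250 ng/mL) and ATP (1.25 mM) stimulation; lower signal means less secretion.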
% is set by controls: 0 for no effect and ±100 for the full control effect.

Activity change, inactive:
OCCCNc1nccc(-c2cc(Nc3cccc(Cl)c3)ncn2)n1 -1.28%
CS(=O)(=O)N1CCCCC1c1cc(C(=O)NCc2ccccc2)no1 (configuration not stated) -18.8%
CC(C)[C@@H](C(=O)OCC(=O)c1ccc2c(c1)NC(=O)CO2)N1C(=O)c2ccccc2C1=O 25.8%
O=C(/C=C/[C@H]1O[C@@H](n2cnc3c(NC(=O)c4ccccc4)ncnc32)[C@H](O)[C@@H]1O)NCc1ccccc1 1.22%
CCOc1ccccc1NC(=S)C(=C([O-])c1ccc2c(c1)OCCO2)[n+]1ccc(CC)cc1 3.49%
C=CCn1c(Cn2nnc3ccccc32)nnc1SCC(=O)N/N=C/c1cc(Br)cc(OC)c1O 1%
CNC(=S)NNC(=O)c1oc2nc(-c3ccccc3)cc(-c3ccco3)c2c1N -18%
CS(=O)(=O)N(CC(=O)N1CCCC1)Cc1ccccc1 4.88%
COc1cc(/C=C/c2ccc(/C=C/c3cc(OC)c(OC)c(OC)c3)cc2)cc(OC)c1OC 94.5%
COc1ccc(S(=O)(=O)/N=C2\C=C(NS(=O)(=O)c3ccccc3)C(=O)c3ccccc32)cc1 36%
CC1=C(C(=O)N2CCOCC2)CC(CC(=O)NCc2ccco2)C(=O)N1Cc1ccc(F)cc1 (configuration not stated) 17.5%
Cc1cc(C(=O)COc2ccccc2Cl)c(C)n1C1CC1 0%
NS(=O)(=O)c1ccc(CCNS(=O)(=O)c2cccc3cccnc23)cc1 7.82%
CC(C)Cc1ccc(-c2cc3nc(NCc4cccc(Cl)c4)ccn3n2)cc1 16.6%
O=C(NCc1cccnc1)c1cc(C2CCCN(C(=O)CCCc3ccccc3)C2)on1 (configuration not stated) 24.4%
CN(c1ccccc1)S(=O)(=O)c1ccc(C(=O)NCc2cccnc2)cc1 12%
Cc1ccc(C(=O)CN2C(=O)NC3(CCc4ccccc43)C2=O)c(C)c1 (configuration not stated) -6.4%
COc1ccc(CC(=O)NC(C)c2ccc(Cl)c(Cl)c2)cc1S(=O)(=O)N1CCOCC1 (configuration not stated) -9.07%
CCC(=O)N(Cc1cc2ccccc2[nH]c1=O)c1ccc(OC)cc1 -28.7%
CC1CCCC(NC(=O)c2cccc(N3CCCC3=O)c2)C1C (configuration not stated) 9.06%
COC(=O)[C@]12CCCCC=C1N(Cc1ccco1)C(=O)[C@H](CC(=O)NCCCCc1ccccc1)C2 4%
CN(C)CCNC(=O)Nc1cccc(Cl)c1Cl 2.19%
COc1cccc(OC)c1C(=O)Nc1ccc2c(c1)n(C)c(=O)n2C 0%
O=C(NCc1ccc(F)cc1)c1cc(C2CCCCN2C(=O)C2CCCCC2)on1 (configuration not stated) -0.0267%
COc1ccccc1NC(=O)C(CC(=O)O)Cc1cc(C)cc(C)c1 (configuration not stated) 14.1%
CC1(C(=O)Nc2cccc3c2CCCC3)CCN1C(=O)CCc1ccc(Cl)cc1Cl (configuration not stated) -9.96%
CC(C)(C)OC(=O)N1CCC(C(=O)Nc2cccc(C(=O)NCCc3ccccc3)c2)CC1 17.9%
CSCCC(=O)N1CCCC(CNC(=O)c2ccccc2Cl)C1 (configuration not stated) 27.1%
COc1ccc(NC(=O)COC(=O)C2COc3ccccc3O2)cc1 (configuration not stated) 8.76%
Cc1ccc(C(=O)Nc2nc(N)n(-c3ccccc3)n2)cc1 -8.07%
CNC(=O)N1c2ccccc2C=Cc2ccccc21 0%
CN(C)C(=S)N=c1ssc(=S)n1Cc1ccco1 1.33%
OC(c1ccc(Cl)c(F)c1)c1ncc(-c2ccccc2Cl)[nH]1 (configuration not stated) 1.76%
COc1ccc(C(=O)Nc2ccc(F)cc2F)cc1 -11.8%
O=C(Nc1cc(-c2nc3ncccc3o2)ccc1Cl)c1ccco1 4.47%
COc1ccc([C@H]2CC(=O)C[C@@H](CCn3cc(CC4CCCC4)nn3)O2)cc1 10.9%
Cc1onc(C(=O)Nc2ccc3c(c2)OCO3)c1[N+](=O)[O-] -7.05%
CCN(CC)CCCNC(=O)c1c(O)c2cc(F)cc3c2n(c1=O)C(C)CC3 (configuration not stated) 67.3%
CC(C)(C)Nc1nc(-c2ccccn2)nc2ccccc12 -9.69%
Cc1cc(C)n(CC(=O)Nc2ccc([N+](=O)[O-])cc2)n1 15.4%
O=C(N/N=C/c1cc([N+](=O)[O-])ccc1O)/C(=C\c1cccs1)NC(=O)c1ccccc1 245%
Cc1cc(Br)ccc1NC(=S)NC1CCCC1 0.7%
CCN1C[C@@H]2[C@@H]3C(=O)N(Cc4ccccc4)C(=O)[C@@H]3[C@](C)(C1=O)N2C(=O)c1ccc(C(C)(C)C)cc1 0%
Cc1cccc(C)c1NC(=O)C(c1cccc2ccccc12)n1c(=O)c(-c2ccco2)nc2ccccc21 (configuration not stated) 7.42%
CC(=O)C[C@@H]1OC[C@H](C)N1S(=O)(=O)c1ccc(C)cc1 -13.9%

Activity change, active:
COc1cccc(CC(=O)Nc2nc(-c3ccc(OC)c(OC)c3)cs2)c1 -50.3%
CCn1c(=N)n(CC(=O)c2cccc(OC)c2)c2ccccc21 -63%
COc1ccc(/C=C(\C#N)c2c[nH]c3ccccc23)cc1 -102%
Clc1cccc(N=C2NN=C(c3ccc4c(c3)OCCO4)CS2)c1 -71.7%
COC(=O)COc1ccc(S(=O)(=O)N2CCOCC2)cc1 -50.5%
C(=N/Nc1cc(N2CCOCC2)nc(N2CCOCC2)n1)/c1ccccc1 -78.9%
COc1ccc(OC)c(Nc2nc(-c3ccc(O)c(O)c3)cs2)c1 -70%
CCc1ccc(OCC(=O)NCC(c2ccc(Cl)cc2)N2CCCCC2)cc1 (configuration not stated) -99.8%
OC(CNCCc1ccc(Cl)cc1Cl)COc1ccccc1 (configuration not stated) -91.8%
COc1ccc(-c2nn(-c3ccccc3)cc2C(=O)Nc2nccs2)cc1OC -52.5%
O=C(Nc1cccc(O)c1)c1ccc(C(=O)c2ccccc2)o1 -53.4%
O=C(Nc1cccc(NC(=O)N2CCN(c3ccccc3)CC2)c1)N1CCN(c2ccccc2)CC1 -55.8%
